# Results from paper PMC5540273 (PLoS ONE, 2017).
# Read-outs that look alike come from different tables or passages of the source.
# How the values were obtained:
# Settings in all cases: n = 1
# PHKG1 = test system: PHKG1
# PHKG2 = test system: PHKG2
# PIK3C2B = test system: PIK3C2B
# PIK3C2G = test system: PIK3C2G
# PIK3CA = test system: PIK3CA
# PIK3CB = test system: PIK3CB
# PIK3CD = test system: PIK3CD
# PIK3CG = test system: PIK3CG
# PIK4CB = test system: T1, PIK4CB
# T1 construct: gene PI4KB
# PIKFYVE = test system: PIKFYVE
# PIM1 = test system: PIM1
# PIM2 = test system: PIM2
# PIM3 = test system: PIM3
# PIP5K1A = test system: PIP5K1A
# PIP5K1C = test system: PIP5K1C
# PIP5K2B = test system: PIP5K2B
# PIP5K2C = test system: T2, PIP5K2C
# T2 construct: gene PIP4K2C
# PKAC-alpha = test system: T3, PKAC-alpha
# T3 construct: gene PRKACA
# PKAC-beta = test system: T4, PKAC-beta
# T4 construct: gene PRKACB
# PKMYT1 = test system: PKMYT1
# [1] = concentration: 1 μM, replicates: in singlicate
# 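Further: KINOMEscan kinase panel screen.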
compound,measurement,setting,value
CS(=O)(=O)c1ccc(-c2c(-c3ncn[nH]3)sc(N3CCOCC3)c2C#N)cc1,%Inh,PHKG1; [1],9%
same,%Inh,PHKG2; [1],7%
same,%Inh,PIK3C2B; [1],0%
same,%Inh,PIK3C2G; [1],14%
same,%Inh,PIK3CA; [1],96.9%
same,%Inh,PIK3CB; [1],97.3%
same,%Inh,PIK3CD; [1],65%
same,%Inh,PIK3CG; [1],57%
same,%Inh,PIK4CB; [1],0%
same,%Inh,PIKFYVE; [1],40%
same,%Inh,PIM1; [1],0%
same,%Inh,PIM2; [1],0%
same,%Inh,PIM3; [1],0%
same,%Inh,PIP5K1A; [1],0%
same,%Inh,PIP5K1C; [1],0%
same,%Inh,PIP5K2B; [1],14%
same,%Inh,PIP5K2C; [1],0%
same,%Inh,PKAC-alpha; [1],0%
same,%Inh,PKAC-beta; [1],7%
same,%Inh,PKMYT1; [1],0%
O=C(O)COc1ncnc2cc(-c3ccc4[nH]ncc4c3)sc12,%Inh,PHKG1; [1],13%
same,%Inh,PHKG2; [1],3%
same,%Inh,PIK3C2B; [1],0%
same,%Inh,PIK3C2G; [1],23%
same,%Inh,PIK3CA; [1],0%
same,%Inh,PIK3CB; [1],47%
same,%Inh,PIK3CD; [1],5%
same,%Inh,PIK3CG; [1],0%
same,%Inh,PIK4CB; [1],35%
same,%Inh,PIKFYVE; [1],12%
same,%Inh,PIM1; [1],0%
same,%Inh,PIM2; [1],0%
same,%Inh,PIM3; [1],7%
same,%Inh,PIP5K1A; [1],0%
same,%Inh,PIP5K1C; [1],0%
same,%Inh,PIP5K2B; [1],17%
same,%Inh,PIP5K2C; [1],0%
same,%Inh,PKAC-alpha; [1],0%
same,%Inh,PKAC-beta; [1],4%
same,%Inh,PKMYT1; [1],0%
Cc1ccc(C(=O)Nc2ccc(Nc3ccnc4cc(-c5ccccn5)ccc34)cc2O)cc1.Cl [GW440146],%Inh,PHKG1; [1],0%
same,%Inh,PHKG2; [1],0%
same,%Inh,PIK3C2B; [1],0%
same,%Inh,PIK3C2G; [1],0%
same,%Inh,PIK3CA; [1],0%
same,%Inh,PIK3CB; [1],0%
same,%Inh,PIK3CD; [1],100%
same,%Inh,PIK3CG; [1],0%
same,%Inh,PIK4CB; [1],0%
same,%Inh,PIKFYVE; [1],4%
same,%Inh,PIM1; [1],16%
same,%Inh,PIM2; [1],0%
same,%Inh,PIM3; [1],12%
same,%Inh,PIP5K1A; [1],35%
same,%Inh,PIP5K1C; [1],0%
same,%Inh,PIP5K2B; [1],11%
same,%Inh,PIP5K2C; [1],31%
same,%Inh,PKAC-alpha; [1],0%
same,%Inh,PKAC-beta; [1],8%
same,%Inh,PKMYT1; [1],0%
Fc1cc(Cl)ccc1Nc1ccnc2cc(-c3ccc(CN4CCCCC4)o3)ccc12 [GW560116],%Inh,PHKG1; [1],0%
same,%Inh,PHKG2; [1],0%
same,%Inh,PIK3C2B; [1],0%
same,%Inh,PIK3C2G; [1],0%
same,%Inh,PIK3CA; [1],0%
same,%Inh,PIK3CB; [1],0%
same,%Inh,PIK3CD; [1],0%
same,%Inh,PIK3CG; [1],0%
same,%Inh,PIK4CB; [1],0%
same,%Inh,PIKFYVE; [1],0%
same,%Inh,PIM1; [1],13%
same,%Inh,PIM2; [1],0%
same,%Inh,PIM3; [1],0%
same,%Inh,PIP5K1A; [1],0%
same,%Inh,PIP5K1C; [1],57%
same,%Inh,PIP5K2B; [1],5%
same,%Inh,PIP5K2C; [1],71%
same,%Inh,PKAC-alpha; [1],100%
same,%Inh,PKAC-beta; [1],0%
same,%Inh,PKMYT1; [1],0%
CC(=O)Nc1nc2cnc(Nc3cc(NC(=O)c4cccc(CCC#N)c4)ccc3C)nc2s1,%Inh,PHKG1; [1],0%
same,%Inh,PHKG2; [1],8%
same,%Inh,PIK3C2B; [1],9%
same,%Inh,PIK3C2G; [1],78%
same,%Inh,PIK3CA; [1],2%
same,%Inh,PIK3CB; [1],0%
same,%Inh,PIK3CD; [1],0%
same,%Inh,PIK3CG; [1],8%
same,%Inh,PIK4CB; [1],0%
same,%Inh,PIKFYVE; [1],0%
same,%Inh,PIM1; [1],5%
same,%Inh,PIM2; [1],19%
same,%Inh,PIM3; [1],9%
same,%Inh,PIP5K1A; [1],13%
same,%Inh,PIP5K1C; [1],0%
same,%Inh,PIP5K2B; [1],45%
same,%Inh,PIP5K2C; [1],4%
same,%Inh,PKAC-alpha; [1],15%
same,%Inh,PKAC-beta; [1],0%
same,%Inh,PKMYT1; [1],0%
COc1ccc(Nc2nccc(NCCNC(=O)Nc3ccccc3F)n2)cc1 [GSK1379901],%Inh,PHKG1; [1],0%
same,%Inh,PHKG2; [1],0%
same,%Inh,PIK3C2B; [1],0%
same,%Inh,PIK3C2G; [1],0%
same,%Inh,PIK3CA; [1],0%
same,%Inh,PIK3CB; [1],0%
same,%Inh,PIK3CD; [1],0%
same,%Inh,PIK3CG; [1],0%
same,%Inh,PIK4CB; [1],11%
same,%Inh,PIKFYVE; [1],0%
same,%Inh,PIM1; [1],0%
same,%Inh,PIM2; [1],0%
same,%Inh,PIM3; [1],0%
same,%Inh,PIP5K1A; [1],35%
same,%Inh,PIP5K1C; [1],33%
same,%Inh,PIP5K2B; [1],14%
same,%Inh,PIP5K2C; [1],56%
same,%Inh,PKAC-alpha; [1],0%
same,%Inh,PKAC-beta; [1],0%
same,%Inh,PKMYT1; [1],4%
Fc1cccc(COc2nnc(-c3ccc4c(c3)CCO4)o2)c1,%Inh,PHKG1; [1],0%
same,%Inh,PHKG2; [1],0%
same,%Inh,PIK3C2B; [1],0%
same,%Inh,PIK3C2G; [1],0%
same,%Inh,PIK3CA; [1],0%
same,%Inh,PIK3CB; [1],14%
same,%Inh,PIK3CD; [1],17%
same,%Inh,PIK3CG; [1],7%
same,%Inh,PIK4CB; [1],0%
same,%Inh,PIKFYVE; [1],24%
same,%Inh,PIM1; [1],11%
same,%Inh,PIM2; [1],8%
same,%Inh,PIM3; [1],0%
same,%Inh,PIP5K1A; [1],31%
same,%Inh,PIP5K1C; [1],6%
same,%Inh,PIP5K2B; [1],29%
same,%Inh,PIP5K2C; [1],10%
same,%Inh,PKAC-alpha; [1],0%
same,%Inh,PKAC-beta; [1],0%
same,%Inh,PKMYT1; [1],11%
Cc1ccc(NC(=O)Nc2cccc(C(F)(F)F)c2)cc1 [GSK955403],%Inh,PHKG1; 1 µM,12%
same,%Inh,PHKG2; 1 µM,15%
same,%Inh,PIK3C2B; 1 µM,1%
same,%Inh,PIK3C2G; 1 µM,36%
same,%Inh,PIK3CA; 1 µM,5%
same,%Inh,PIK3CB; 1 µM,0%
same,%Inh,PIK3CD; 1 µM,0%
same,%Inh,PIK3CG; 1 µM,9%
same,%Inh,PIK4CB; 1 µM,0%
same,%Inh,PIKFYVE; 1 µM,0%
same,%Inh,PIM1; 1 µM,5%
same,%Inh,PIM2; 1 µM,15%
same,%Inh,PIM3; 1 µM,21%
same,%Inh,PIP5K1A; 1 µM,0%
same,%Inh,PIP5K1C; 1 µM,0%
same,%Inh,PIP5K2B; 1 µM,0%
same,%Inh,PIP5K2C; 1 µM,0%
same,%Inh,PKAC-alpha; 1 µM,14%
same,%Inh,PKAC-beta; 1 µM,14%
same,%Inh,PKMYT1; 1 µM,0%
Cc1c(Cn2ccn3c(=O)cc(N4CCOCC4)nc23)cccc1C(F)(F)F [GSK2289044],%Inh,PHKG1; [1],0%
same,%Inh,PHKG2; [1],10%
same,%Inh,PIK3C2B; [1],20%
same,%Inh,PIK3C2G; [1],6%
same,%Inh,PIK3CA; [1],21%
same,%Inh,PIK3CB; [1],100%
same,%Inh,PIK3CD; [1],92%
same,%Inh,PIK3CG; [1],29%
same,%Inh,PIK4CB; [1],0%
same,%Inh,PIKFYVE; [1],0%
same,%Inh,PIM1; [1],0%
same,%Inh,PIM2; [1],0%
same,%Inh,PIM3; [1],4%
same,%Inh,PIP5K1A; [1],0%
same,%Inh,PIP5K1C; [1],10%
same,%Inh,PIP5K2B; [1],15%
same,%Inh,PIP5K2C; [1],0%
same,%Inh,PKAC-alpha; [1],11%
same,%Inh,PKAC-beta; [1],0%
same,%Inh,PKMYT1; [1],0%
CCn1c(-c2cccnc2O)nc2cnccc21 [SB-736715],%Inh,PHKG1; [1],0%
same,%Inh,PHKG2; [1],3%
same,%Inh,PIK3C2B; [1],0%
same,%Inh,PIK3C2G; [1],0%
same,%Inh,PIK3CA; [1],0%
same,%Inh,PIK3CB; [1],0%
same,%Inh,PIK3CD; [1],0%
same,%Inh,PIK3CG; [1],1%
same,%Inh,PIK4CB; [1],24%
same,%Inh,PIKFYVE; [1],22%
same,%Inh,PIM1; [1],0%
same,%Inh,PIM2; [1],0%
same,%Inh,PIM3; [1],0%
same,%Inh,PIP5K1A; [1],0%
same,%Inh,PIP5K1C; [1],0%
same,%Inh,PIP5K2B; [1],0%
same,%Inh,PIP5K2C; [1],19%
same,%Inh,PKAC-alpha; [1],4%
same,%Inh,PKAC-beta; [1],0%
same,%Inh,PKMYT1; [1],0%
Cc1c(O)cccc1Nc1ccnc2ccc(C(F)(F)F)cc12.Cl [GW466413],%Inh,PHKG1; [1],3%
same,%Inh,PHKG2; [1],0%
same,%Inh,PIK3C2B; [1],18%
same,%Inh,PIK3C2G; [1],48%
same,%Inh,PIK3CA; [1],0%
same,%Inh,PIK3CB; [1],0%
same,%Inh,PIK3CD; [1],25%
same,%Inh,PIK3CG; [1],0%
same,%Inh,PIK4CB; [1],3%
same,%Inh,PIKFYVE; [1],11%
same,%Inh,PIM1; [1],8%
same,%Inh,PIM2; [1],0%
same,%Inh,PIM3; [1],0%
same,%Inh,PIP5K1A; [1],32%
same,%Inh,PIP5K1C; [1],11%
same,%Inh,PIP5K2B; [1],0%
same,%Inh,PIP5K2C; [1],30%
same,%Inh,PKAC-alpha; [1],0%
same,%Inh,PKAC-beta; [1],3%
same,%Inh,PKMYT1; [1],39%
